The campaign covered roughly 48,000 compounds. About 13,000 (27%) showed an effect of 50% or more. The list shows a part of the results.
The compounds below were run on Wolbachia pipientis (assay: Anti-Wolbachia Cell-Based Screen). Conditions: 5 µM.
Assay type: functional
Design: scale not given: in the data most compounds retested in dose-response had high values

| Structure (SMILES) | Percent Effect [%] |
| --- | --- |
| CCC(=O)Nc1nnc(CCOc2cccc(OC)c2)s1 | 0.4737 |
| CS(=O)(=O)N1CCC(NC(=O)COc2ccc3ccccc3c2)CC1 | 103.7 |
| Cc1nc(CN(C)Cc2nc(-c3sccc3C)oc2C)no1 | -9.354 |
| Cc1cc(C)n(-c2ccc(N3CCCSCC3)nc2)n1 | 0.3589 |
| CC(C)CCNc1nnc(C(C)C)s1 | -2.433 |
| CN(C)CCCC(=O)NC1CC(C)(C)Cc2nc(C(C)(C)C)ncc21 (configuration not stated) | 112.6 |
| CN(C)C1CCN(C(=O)C2SCCc3ccccc32)CC1 (configuration not stated) | -22.58 |
| CC(C(=O)N(C)C1CCCCC1)S(=O)(=O)Cc1csc(-c2cccs2)n1 (configuration not stated) | -23.89 |
| CN(Cc1ccco1)Cc1cnc2n1CCN(c1ncccn1)CC2.O=C(O)C(F)(F)F | 6.885 |
| COCc1cc(N(C)Cc2ncnn2C)nc(C(C)(C)C)n1 | -13.36 |
| CCN1C[C@H]2CCN(C(=O)NC3CCCC3)CC[C@H]2S1(=O)=O | 7.84 |
| CCNC(=O)N1CC[C@H]2CC(=O)N(C3CCCCC3)CC[C@H]2C1 | 0.2272 |
| c1cncc(-c2nnc([C@H]3CCN(CC4CC4)C3)o2)c1 | 10.36 |
| CN1CC[C@H]2[C@H](C[C@@H](CN3CCCC3)N2c2nccs2)C1.O=C(O)C(F)(F)F.O=C(O)C(F)(F)F.O=C(O)C(F)(F)F | 105.1 |
| CCN(CCO)C(=O)c1cc(Cn2c(C)nc3ccccc32)[nH]n1 | 148 |
| CN(C)C(=O)COC[C@@]12CCC[C@@H]1CN(C1CCC1)C2.O=C(O)C(F)(F)F | 4.654 |
| O=C(O)C(F)(F)F.O=C([C@H]1CC[C@@H]2[C@@H](CCN2C2CCCCC2)O1)N1CCOCC1 | 120.9 |
| COc1cccc(NC(=O)CN(C(C)C)C2CC2)c1 | 1.237 |
| CCN(CC)C(=O)c1ccc(-c2ccsc2)nc1C | 7.441 |
| O=C(O)C(F)(F)F.O=S(=O)(C1CC1)N1CCO[C@H]2[C@H](OCCN3CCCC3)CC[C@@H]21 | -18.3 |
| Cc1nc2c(c(NCc3ccccc3)n1)CCN(C(=O)NC(C)C)CC2 | 7.807 |

| Structure (SMILES) | Percent Effect [%] |
| --- | --- |
| Cc1nc(C#N)c(N2CCC(c3nc(-c4ccccc4)no3)CC2)o1 | 4.008 |
| CNC(=O)[C@@]12CCO[C@@H]1CCN(Cc1scnc1C)C2.O=C(O)C(F)(F)F | -1.55 |
| CCC(C)CNCC1(S(C)(=O)=O)CCOCC1 (configuration not stated) | -24.39 |
| CCSCCNC(=O)c1cnc(-c2ccccc2)nc1O | -4.027 |
| O=C1CCc2cc(S(=O)(=O)NC(=O)c3ccc4c(c3)COC4)ccc2N1 | -36.98 |
| O=C(c1cc(F)ccc1F)C1CCN(C(=O)c2cnccn2)CC1 | 120.4 |
| Cn1ncc2c(NCCOc3ccc(F)cc3)nc(C3CCCC3)nc21 | 8.04 |
| CN1CCN(Cc2cccnc2)C2(CCN(Cc3ccccn3)C2)C1=O.O=C(O)C(F)(F)F.O=C(O)C(F)(F)F.O=C(O)C(F)(F)F (configuration not stated) | 9.415 |
| CO[C@H]1CC[C@H]2[C@H]1OCCN2C(=O)CC1=CCCCC1 | 98.05 |
| Cn1cc(N2CCC3(CCN(S(=O)(=O)C4CC4)C3)C2=O)cn1 (configuration not stated) | -13.56 |
| CC(C)(C(=O)NCCC(=O)O)c1cccc(Br)c1 | -20.92 |
| O=C(O)C(F)(F)F.O=C1CC[C@H]2[C@H](CCN2S(=O)(=O)C2CC2)N1CCN1CCCC1 | 79.45 |
| CNC(=O)C1CC(=O)N(c2cccc(F)c2)C1 (configuration not stated) | -1.566 |
| COc1ccc(CNc2nc(C3CC3)no2)cc1OC | -4.91 |
| Cc1noc(COCC(=O)Nc2ccc(Br)c(C)n2)n1 | 11.2 |
| COc1nn(C)c2c1CCCN(S(=O)(=O)c1cccc(C)c1)C2 | 0.0765 |
| Cc1cccnc1NC(=O)C1CCCN(c2cccc(C(F)(F)F)n2)C1 (configuration not stated) | 9.755 |
| COc1cc2ncn(Cc3ncc[nH]3)c(=O)c2cc1OC | 88.22 |
| COCC1CN(S(=O)(=O)Cc2ccccc2)Cc2c1cnn2C.O=C(O)C(F)(F)F (configuration not stated) | -18.15 |
| Cn1nc(C2CCN(CC(=O)NC3CC3)CC2)n(-c2ccccc2)c1=O | 1.77 |
| CN(CCC(O)c1ccccc1)Cc1nc(-c2ccccc2)no1 (configuration not stated) | 118.9 |

| Structure (SMILES) | Percent Effect [%] |
| --- | --- |
| CC(C)CS(=O)(=O)N1C[C@H]2C[C@H](C(=O)N3CCN(C)CC3)[C@@H](C1)O2.O=C(O)C(F)(F)F | 100.5 |
| Cc1nc2[nH]cnc(NCCCN3CCOCC3)c-2n1 | 111.6 |
| CCOC(=O)CNC(=O)N1CCC(OC)c2ccccc2N(C)C(=O)C1 (configuration not stated) | 109.7 |
| CN(C)C(=O)C1CCN(C2CCN(CC3CC3)CC2)CC1.O=C(O)C(F)(F)F.O=C(O)C(F)(F)F | 109 |
| COCCNC(=O)C[C@@H]1COC[C@H]2CN(C(=O)C3CCOCC3)C[C@@H]12 | 115.8 |
| CC(C)CN1C[C@@H]2C(=O)N(C)C3(CCN(C(=O)C(C)C)CC3)[C@@H]2C1.O=C(O)C(F)(F)F | 15.99 |
| Cc1cc(S(C)(=O)=O)c(C)c(S(=O)(=O)NCC2CCCO2)c1 (configuration not stated) | -7.327 |
| Cc1nc(C)c2c(n1)CCN(Cc1ccco1)CC2 | -8.406 |
| CCN(Cc1noc(CC(C)C)n1)Cc1ccccc1C | 1.611 |
| CC(C)CN1CCC2(CCN(CC3CC3)CC2)C1=O.O=C(O)C(F)(F)F | 3.548 |
| C[C@H](NC(=O)c1cnc(-c2ccccc2)nc1O)C(N)=O | -2.731 |
| N#Cc1ccnc(N2CCN(CC(O)c3ccc(F)cc3)CC2)c1 (configuration not stated) | -11.77 |
| CNC(=O)[C@@H]1C[C@H](N)CN1S(=O)(=O)c1cc(Cl)cc(Cl)c1O | -28.57 |
| O=C(NC1CC1)N1CCCC2(CCCCN2)C1.O=C(O)C(F)(F)F (configuration not stated) | -8.648 |
| COc1ccc(Cl)cc1C(C(=O)O)N(C)Cc1ccon1 (configuration not stated) | -2.698 |
| CN(CCN1CCOCC1)S(=O)(=O)CC1CCCC1 | -5.333 |
| CC(C)C(=O)N1CCN(c2cc(N(C)C)cnn2)CC1 | 9.778 |
| O=C(NCCOCCO)[C@@]12CNC[C@@H]1CN(C1CCCC1)C2 | -7.865 |
| CN1CCN(C2CCN(Cc3ccc(Cl)s3)CC2)C1=O | -8.107 |
| Cc1c(Br)cccc1C(=O)NCC1CCCNC1.Cl (configuration not stated) | 0.4435 |
